This passage reports Inhibition results from ChEMBL document CHEMBL4513146, “CO-ADD screening of Karazin Kharkiv National University (Ukraine) compounds”.

Entries with a potency or affinity are not part of this list.

The first experiment has as its system Staphylococcus aureus. The following applies: Concentration 32 ug.mL-1;; ASSAY_TEST Inhibition of Bacterial Growth; detection method Absorption (OD600); MEDIA CAMHB; plate type 384well; NBS; CORNING #3640; time 18 hr.
In the case of `COc1cccc(NC(=O)Cn2nc3c4c5c(sc4ncn3c2=O)CCCC5)c1`, the Inhibition is given as 2.27%.
On the same count and under the same terms, as for `Cc1cc(C)c(NC(=O)Cn2nc3c(Sc4ccccc4)nccn3c2=O)c(C)c1`, the figure is 5.4%.
Still for that read-out and setting: as for `CCOC(=O)c1ccc(NC(=O)Cn2nc3ccc(Sc4cccc(F)c4)nn3c2=O)cc1`, the figure is 9.91%.
For `COc1ccc(NC(=O)CSc2nnc3c(=O)n(-c4ccc(Br)cc4)ccn23)cc1`, the Inhibition was 5.23%.
On the same count and under the same terms, next, `COc1ccc(NC(=O)c2ccc3nn(CC(=O)Nc4ccc5c(c4)OCCO5)c(=O)n3c2)cc1`: 0.27%; `O=C(CCc1nnc2c(N3CCCCC3)nc3ccccc3n12)NCc1ccccc1Cl`: 7.81%.
Still for that read-out and setting: next, `Cc1ccc(CNC(=O)Cn2nc3ccc(SCc4ccc(Cl)cc4)nn3c2=O)cc1`: 11.66%; `Cc1nnc2c(=O)n(CC(=O)Nc3cccc(Br)c3)c3ccccc3n12`: 15.88%; `O=C(Cn1nc2c(N3CCOCC3)nccn2c1=O)N1CCN(c2ccccc2F)CC1`: 14.68%.
On the same count and under the same terms, as for `Cc1ccc(Oc2nccn3c(=O)n(CC(=O)Nc4ccc(Br)cc4F)nc23)cc1`, the figure is 5.87%; as for `COC(=O)c1ccccc1NC(=O)Cn1nc2c(SC3CCCCC3)nccn2c1=O`, -10.07%; as for `COc1cc(OC)c(NC(=O)Cn2nc3ccc(Sc4ccc(C)cc4)nn3c2=O)cc1Cl`, -4.96%.
Turning to `CCC(Sc1nnc2c(=O)n(-c3ccc(F)cc3)ccn12)C(=O)Nc1cc(OC)cc(OC)c1` (stereo not given), the Inhibition came to 15.63%.
In the case of `O=C(Cn1nc2c(Oc3ccccc3)nccn2c1=O)Nc1ccc(Br)cc1F`, the Inhibition was -5.68%.
On the same count and under the same terms, next, `COc1ccc(CNC(=O)Cn2nc3c(N4CCOCC4)nccn3c2=O)cc1`: 22.13%; `O=S(=O)(c1ccc2nncn2c1)N(Cc1ccc(F)cc1)c1ccc(F)c(F)c1`: -11.56%.
On the same count and under the same terms, as for `CCOc1ccc(-n2ccn3c(SCC(=O)Nc4ccccc4C(F)(F)F)nnc3c2=O)cc1`, the figure is 16.73%; as for `CCCn1c(=O)c2sccc2n2c(=O)n(CC(=O)c3cc(C)ccc3C)nc12`, 7.83%; as for `CCc1cccc(NC(=O)Cn2nc3ccc(SC4CCCCC4)nn3c2=O)c1`, 13.65%.
Take `Cc1cc(Br)ccc1NC(=O)Cn1nc2c(SC3CCCCC3)nccn2c1=O`: the Inhibition is 6.25%.
Take `Cc1cc(C)cc(N(Cc2ccccc2)S(=O)(=O)c2cccn3c(C)nnc23)c1`: the Inhibition was -1.33%.
On the same count and under the same terms, next, `Cc1ccc(CN(c2ccc(C(C)C)cc2)S(=O)(=O)c2cccn3c(C)nnc23)cc1`: 3.26%; `CCc1ccccc1Sc1nccn2c(=O)n(CC(=O)Nc3ccc(C)cc3)nc12`: 2.48%.
Same read-out and setting: next, `COc1ccc(CNC(=O)Cn2nc3c4cc(-c5ccc(Cl)cc5)nn4ccn3c2=O)cc1`: 6.34%; `COc1cccc(CNC(=O)CSc2nnc3c4cc(-c5cc(C)ccc5C)nn4ccn23)c1OC`: 5.75%; `CCc1nnc2c(S(=O)(=O)N(Cc3ccc(F)cc3)c3cccc(Cl)c3)cccn12`: 8.4%.
Still for that read-out and setting: next, `COc1ccc(OC)c(NC(=O)Cn2nc3ccc(-c4ccc(Cl)cc4)nn3c2=O)c1`: 10.25%; `CCCCN(CC)c1ccc2nnc(CCc3nc(-c4ccc(Br)cc4)no3)n2n1`: 6.29%; `COc1cccc(-n2ccn3c(SCC(=O)c4ccc(C)cc4)nnc3c2=O)c1`: 8.57%.
Turning to `Cc1nnc2c(SCC(=O)Nc3ccc(Br)cc3F)nc3ccccc3n12`, the Inhibition came out at 1.94%.
For `COc1ccc(NC(=O)Cn2nc3c(N4CCCC(C)C4)nccn3c2=O)cc1OC` (stereo not given), the Inhibition is -18.12%.
With `Cc1cccc(N(Cc2ccccc2)S(=O)(=O)c2cccn3c(C)nnc23)c1`, the Inhibition turned out to be 19.49%.
On the same count and under the same terms, next, `CCOc1ccccc1CNC(=O)CCc1nnc2ccc(-c3ccccc3)nn12`: 9.42%; `Cc1nc(-c2ccccn2)cc2nn(CC(=O)Nc3ccccc3C(F)(F)F)c(=O)n12`: 2.98%.
As to `CC(C)Cn1c(=O)c2ccc(C(=O)NC3CCCC3)cc2n2c(=O)n(CC(=O)NC3CCCCC3)nc12`, the Inhibition is listed as -0.85%.
Still for that read-out and setting: as for `Cc1cccc(NC(=O)c2ccc3nn(CC(=O)N4CCc5ccccc5C4)c(=O)n3c2)c1`, the figure is -5.11%; as for `O=S(=O)(c1ccc2nncn2c1)N(Cc1ccccc1)c1ccc(F)c(F)c1`, -0.12%.
Regarding `NC(=O)CSc1nnc2c(=O)n(-c3ccc(F)cc3)ccn12`, the Inhibition worked out at 22.03%.
Turning to `COc1cccc(-n2ccn3c(SCC(=O)Nc4ccc(Cl)cc4)nnc3c2=O)c1`, the Inhibition is recorded as 16.43%.
On the same count and under the same terms, as for `O=C(Cn1nc2c(N3CCOCC3)nc3ccccc3n2c1=O)Nc1ccccc1Br`, the figure is 3.23%.

The next experiment deals with Escherichia coli. Particulars: Concentration 32 ug.mL-1;; ASSAY_TEST Inhibition of Bacterial Growth; detection method Absorption (OD600); MEDIA CAMHB; plate type 384well; NBS; CORNING #3640; time 18 hr.
As to `COc1cccc(NC(=O)Cn2nc3c4c5c(sc4ncn3c2=O)CCCC5)c1`, the Inhibition is recorded as -1.99%.
Still for that read-out and setting: as for `Cc1cc(C)c(NC(=O)Cn2nc3c(Sc4ccccc4)nccn3c2=O)c(C)c1`, the figure is -7.73%; as for `CCOC(=O)c1ccc(NC(=O)Cn2nc3ccc(Sc4cccc(F)c4)nn3c2=O)cc1`, -1.47%; as for `COc1ccc(NC(=O)CSc2nnc3c(=O)n(-c4ccc(Br)cc4)ccn23)cc1`, 2.74%.
Same read-out and setting: as for `COc1ccc(NC(=O)c2ccc3nn(CC(=O)Nc4ccc5c(c4)OCCO5)c(=O)n3c2)cc1`, the figure is -8.29%; as for `O=C(CCc1nnc2c(N3CCCCC3)nc3ccccc3n12)NCc1ccccc1Cl`, 4.64%; as for `Cc1ccc(CNC(=O)Cn2nc3ccc(SCc4ccc(Cl)cc4)nn3c2=O)cc1`, -2.92%.
On the same count and under the same terms, as for `Cc1nnc2c(=O)n(CC(=O)Nc3cccc(Br)c3)c3ccccc3n12`, the figure is -0.63%.
As for `O=C(Cn1nc2c(N3CCOCC3)nccn2c1=O)N1CCN(c2ccccc2F)CC1`, the Inhibition stood at 2.59%.
Regarding `Cc1ccc(Oc2nccn3c(=O)n(CC(=O)Nc4ccc(Br)cc4F)nc23)cc1`, the Inhibition is reported as -0.38%.
The same measure, in the same setting: as for `COC(=O)c1ccccc1NC(=O)Cn1nc2c(SC3CCCCC3)nccn2c1=O`, the figure is -11.96%; as for `COc1cc(OC)c(NC(=O)Cn2nc3ccc(Sc4ccc(C)cc4)nn3c2=O)cc1Cl`, -10.5%; as for `CCC(Sc1nnc2c(=O)n(-c3ccc(F)cc3)ccn12)C(=O)Nc1cc(OC)cc(OC)c1` (stereo not given), -3.99%.
On to `O=C(Cn1nc2c(Oc3ccccc3)nccn2c1=O)Nc1ccc(Br)cc1F`, for which the Inhibition is given as -11.64%.
Still for that read-out and setting: as for `COc1ccc(CNC(=O)Cn2nc3c(N4CCOCC4)nccn3c2=O)cc1`, the figure is 3.1%; as for `O=S(=O)(c1ccc2nncn2c1)N(Cc1ccc(F)cc1)c1ccc(F)c(F)c1`, -13.53%; as for `CCOc1ccc(-n2ccn3c(SCC(=O)Nc4ccccc4C(F)(F)F)nnc3c2=O)cc1`, 2.18%.
On the same count and under the same terms, as for `CCCn1c(=O)c2sccc2n2c(=O)n(CC(=O)c3cc(C)ccc3C)nc12`, the figure is 0.58%; as for `CCc1cccc(NC(=O)Cn2nc3ccc(SC4CCCCC4)nn3c2=O)c1`, -0.36%; as for `Cc1cc(Br)ccc1NC(=O)Cn1nc2c(SC3CCCCC3)nccn2c1=O`, -6.44%.
On the same count and under the same terms, as for `Cc1cc(C)cc(N(Cc2ccccc2)S(=O)(=O)c2cccn3c(C)nnc23)c1`, the figure is -7.5%; as for `Cc1ccc(CN(c2ccc(C(C)C)cc2)S(=O)(=O)c2cccn3c(C)nnc23)cc1`, -8.61%; as for `CCc1ccccc1Sc1nccn2c(=O)n(CC(=O)Nc3ccc(C)cc3)nc12`, -9.52%.
In the case of `COc1ccc(CNC(=O)Cn2nc3c4cc(-c5ccc(Cl)cc5)nn4ccn3c2=O)cc1`, the Inhibition is recorded as 4.2%.
As for `COc1cccc(CNC(=O)CSc2nnc3c4cc(-c5cc(C)ccc5C)nn4ccn23)c1OC`, the Inhibition is -5.6%.
On the same count and under the same terms, as for `CCc1nnc2c(S(=O)(=O)N(Cc3ccc(F)cc3)c3cccc(Cl)c3)cccn12`, the figure is -8.07%; as for `COc1ccc(OC)c(NC(=O)Cn2nc3ccc(-c4ccc(Cl)cc4)nn3c2=O)c1`, -2.3%; as for `CCCCN(CC)c1ccc2nnc(CCc3nc(-c4ccc(Br)cc4)no3)n2n1`, -0.23%.
Same read-out and setting: as for `COc1cccc(-n2ccn3c(SCC(=O)c4ccc(C)cc4)nnc3c2=O)c1`, the figure is -9.45%; as for `Cc1nnc2c(SCC(=O)Nc3ccc(Br)cc3F)nc3ccccc3n12`, -10.05%.
For the compound `COc1ccc(NC(=O)Cn2nc3c(N4CCCC(C)C4)nccn3c2=O)cc1OC` (stereo not given), the Inhibition is -13.91%.
Same read-out and setting: next, `Cc1cccc(N(Cc2ccccc2)S(=O)(=O)c2cccn3c(C)nnc23)c1`: -3.05%.
Take `CCOc1ccccc1CNC(=O)CCc1nnc2ccc(-c3ccccc3)nn12`: the Inhibition is given as -2.56%.
In the case of `Cc1nc(-c2ccccn2)cc2nn(CC(=O)Nc3ccccc3C(F)(F)F)c(=O)n12`, the Inhibition was -9.66%.
For `CC(C)Cn1c(=O)c2ccc(C(=O)NC3CCCC3)cc2n2c(=O)n(CC(=O)NC3CCCCC3)nc12`, the Inhibition was -0.58%.
On the same count and under the same terms, as for `Cc1cccc(NC(=O)c2ccc3nn(CC(=O)N4CCc5ccccc5C4)c(=O)n3c2)c1`, the figure is -8.84%; as for `O=S(=O)(c1ccc2nncn2c1)N(Cc1ccccc1)c1ccc(F)c(F)c1`, -6.68%; as for `NC(=O)CSc1nnc2c(=O)n(-c3ccc(F)cc3)ccn12`, 3.06%.
For `COc1cccc(-n2ccn3c(SCC(=O)Nc4ccc(Cl)cc4)nnc3c2=O)c1`, the Inhibition is reported as -13.45%.
Same read-out and setting: as for `O=C(Cn1nc2c(N3CCOCC3)nc3ccccc3n2c1=O)Nc1ccccc1Br`, the figure is -2.52%.
